# Measurements published in PubChem BioAssay (NCI).
# The panel holds about 79,000 compounds, 15% with a hit somewhere; the sample as a whole holds those more often. Unmarked numbers belong to inactive results. Activity calls are given as the source filed them. No stated cut-off is given here; in the data, active means growth inhibition above about 70%; inactive means the rest.
# Key:
# [1] = NCI Yeast Anticancer Drug Screen. Data for the mec2-1 strain (AID 157); settings: S. cerevisiae mec2-1 strain, stronger effect = higher value
# Procedure, shortened: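 Using mec2-1 yeast: add compound, measure growth, express inhibition versus vehicle-treated cultures.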
# [2] = NCI Yeast Anticancer Drug Screen. Data for the rad14 strain (AID 159);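 further: 0% = growth of vehicle-treated control cultures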; settings: S. cerevisiae rad14 strain growth inhibition, stronger effect = higher value
# Procedure, shortened: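 Screen for anticancer potential: a yeast strain altered in DNA damage repair is grown with compound, and reduced growth is quantified against vehicle controls.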
# [3] = NCI Yeast Anticancer Drug Screen. Data for the sgs1 mgt1 strain (AID 161);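 further: 0% = growth of cultures given vehicle only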; settings: S. cerevisiae sgs1 mgt1 strain, stronger effect = higher value
# Procedure, shortened: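 Percent growth inhibition was derived by comparing compound-exposed mutant yeast with vehicle-exposed cultures. The strain carries alterations in DNA damage repair.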
# [4] = NCI Yeast Anticancer Drug Screen. Data for the CLN2oe strain (AID 163);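 further: 0% = growth of vehicle-only control cultures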; settings: S. cerevisiae CLN2oe strain, stronger effect = higher value
# Procedure, shortened: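 Whole-cell yeast growth assay. A strain engineered for altered cell-cycle control received compound, and inhibition relative to vehicle-treated cultures was recorded.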
# [5] = NCI Yeast Anticancer Drug Screen. Data for the cln2 rad14 strain (AID 165);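 further: 0% = growth equal to vehicle treated cultures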; settings: S. cerevisiae cln2 rad14 strain, stronger effect = higher value
# Procedure, shortened: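 Yeast strain cln2 rad14, bearing defects in cell cycle control and DNA repair, serves as the test system; values reflect growth inhibition compared with vehicle.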
# [6] = NCI Yeast Anticancer Drug Screen. Data for the bub3 strain (AID 167); settings: S. cerevisiae bub3 mutant strain, stronger effect = higher value
# Procedure, shortened: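 Screening used yeast with an engineered genetic alteration affecting cell cycle control. Compound-exposed cultures were compared with vehicle cultures, and reduced growth was taken as inhibition.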
# [7] = NCI Yeast Anticancer Drug Screen. Data for the wt2 strain (AID 169);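 further: 0% = growth of vehicle-treated yeast cultures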; settings: S. cerevisiae wt2 strain growth inhibition, stronger effect = higher value
# Procedure, shortened: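 Treated yeast vs. vehicle-treated yeast: growth inhibition determined.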
# [8] = NCI Yeast Anticancer Drug Screen. Data for the mlh1 strain (AID 171);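 further: 0% = growth of vehicle-treated control cultures of the same strain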; settings: S. cerevisiae mlh1 strain growth inhibition, stronger effect = higher value
# Procedure, shortened: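 A yeast strain with a defined genetic lesion serves as the test organism. Cultures receive compound or vehicle, and growth is measured.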
# [9] = NCI Yeast Anticancer Drug Screen. Data for the mlh1 rad18 strain (AID 175); settings: S. cerevisiae mlh1 rad18 strain growth inhibition, stronger effect = higher value
# Procedure, shortened: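 Steps: expose repair-defective yeast to compound; measure growth; express inhibition against vehicle-treated controls.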
# [10] = NCI Yeast Anticancer Drug Screen. Data for the rad18 strain (AID 177); settings: S. cerevisiae rad18 mutant growth inhibition, stronger effect = higher value
# Procedure, shortened: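 Measured value is growth inhibition of a yeast strain bearing a DNA repair alteration, referenced to vehicle-treated cells.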
# [11] = NCI Yeast Anticancer Drug Screen. Data for the wt1 strain (AID 149);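 further: 0% = growth of vehicle-treated wt1 cultures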; settings: S. cerevisiae wt1 strain (SPY 50644) growth inhibition, stronger effect = higher value
# Procedure, shortened: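 Using yeast strain wt1, compound-induced growth inhibition was determined against vehicle-treated cultures.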
# [12] = NCI Yeast Anticancer Drug Screen. Data for the rad50EPP+ strain (AID 151);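 further: 0% = growth of vehicle-treated control cultures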; settings: S. cerevisiae rad50 mutant strain, stronger effect = higher value
# Procedure, shortened: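 Read-out is yeast growth inhibition relative to vehicle; cells used were the rad50EPP+ strain.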
# [13] = NCI Yeast Anticancer Drug Screen. Data for the mgt1 strain (AID 153); settings: S. cerevisiae mgt1 mutant growth inhibition, stronger effect = higher value
# Procedure, shortened: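 Measured: inhibition of mgt1 yeast growth by compound, normalized to vehicle-treated cultures.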
# [14] = NCI Yeast Anticancer Drug Screen. Data for the rad50 strain (AID 155);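 further: 0% = growth of vehicle-only cultures of the same strain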; settings: S. cerevisiae rad50 strain growth inhibition, stronger effect = higher value
# Procedure, shortened: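 Relative growth inhibition (compound vs vehicle) was measured in yeast with a defined repair-gene alteration.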
# [15] = NCI Yeast Anticancer Drug Screen. Data for the sgs1 strain (AID 173);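 further: 0% = growth of vehicle-only control cultures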; settings: S. cerevisiae sgs1 mutant, stronger effect = higher value
# Procedure, shortened: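 A genetically defined yeast mutant is incubated with the test compound, and its growth is compared to that of the same strain given vehicle.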
# [16] = at 5.0 µM (retest, dose inferred, filed as 0.5)
# [17] = at 50.0 µM (retest, dose inferred, filed as 5.0)
smiles,measurement,setting,value
CCCCCCCCCCCC(=O)N(C)C,growth inhibition,[1]; at 100.0 µM,98% (active)
same,growth inhibition,[2]; at 1.2 µM,7%
same,growth inhibition,[2]; at 3.7 µM,2%
same,growth inhibition,[2]; at 11.0 µM,12%
same,growth inhibition,[2]; at 33.0 µM,34%
same,growth inhibition,[2]; at 100.0 µM,99% (active)
same,growth inhibition,[3]; [16],-2%
same,growth inhibition,[3]; [17],98% (active)
same,growth inhibition,[3]; at 50.0 µM,93.2% (active)
same,growth inhibition,[4]; at 1.2 µM,2%
same,growth inhibition,[4]; at 3.7 µM,19%
same,growth inhibition,[4]; at 11.0 µM,2%
same,growth inhibition,[4]; at 33.0 µM,0%
same,growth inhibition,[4]; at 100.0 µM,98% (active)
same,growth inhibition,[5]; [16],31%
same,growth inhibition,[5]; [17],98% (active)
same,growth inhibition,[5]; at 50.0 µM,91.5% (active)
same,growth inhibition,[6]; at 1.2 µM,3%
same,growth inhibition,[6]; at 3.7 µM,-28%
same,growth inhibition,[6]; [16],-4%
same,growth inhibition,[6]; at 11.0 µM,3%
same,growth inhibition,[6]; at 33.0 µM,18%
same,growth inhibition,[6]; [17],97% (active)
same,growth inhibition,[6]; at 50.0 µM,92% (active)
same,growth inhibition,[6]; at 100.0 µM,98% (active)
same,growth inhibition,[7]; at 1.2 µM,-6%
same,growth inhibition,[7]; at 3.7 µM,-11%
same,growth inhibition,[7]; at 11.0 µM,-11%
same,growth inhibition,[7]; at 33.0 µM,29%
same,growth inhibition,[7]; at 100.0 µM,99% (active)
same,growth inhibition,[8]; at 1.2 µM,-32%
same,growth inhibition,[8]; at 3.7 µM,-35%
same,growth inhibition,[8]; at 11.0 µM,-26%
same,growth inhibition,[8]; at 33.0 µM,-28%
same,growth inhibition,[8]; at 100.0 µM,98% (active)
same,growth inhibition,[9]; [16],41%
same,growth inhibition,[9]; [17],94% (active)
same,growth inhibition,[9]; at 50.0 µM,91% (active)
same,growth inhibition,[10]; at 1.2 µM,-9%
same,growth inhibition,[10]; at 3.7 µM,-4%
same,growth inhibition,[10]; at 11.0 µM,-7%
same,growth inhibition,[10]; at 33.0 µM,15%
same,growth inhibition,[10]; at 100.0 µM,98% (active)
CCOC(=O)[C@H]1Nc2ccccc2C2c3ccccc3CC21 (stereo partly specified),growth inhibition,[11]; at 1.2 µM,-9%
same,growth inhibition,[11]; at 3.7 µM,-2%
same,growth inhibition,[11]; at 11.0 µM,0%
same,growth inhibition,[11]; at 33.0 µM,26%
same,growth inhibition,[11]; at 100.0 µM,54%
same,growth inhibition,[12]; at 1.2 µM,6%
same,growth inhibition,[12]; at 3.7 µM,0%
same,growth inhibition,[12]; at 11.0 µM,14%
same,growth inhibition,[12]; at 33.0 µM,31%
same,growth inhibition,[12]; at 100.0 µM,14%
same,growth inhibition,[13]; at 1.2 µM,-4%
same,growth inhibition,[13]; at 3.7 µM,10%
same,growth inhibition,[13]; at 11.0 µM,53%
same,growth inhibition,[13]; at 33.0 µM,64%
same,growth inhibition,[13]; at 100.0 µM,65%
same,growth inhibition,[14]; at 1.2 µM,-6%
same,growth inhibition,[14]; at 3.7 µM,-9%
same,growth inhibition,[14]; [16],15%
same,growth inhibition,[14]; at 11.0 µM,-4%
same,growth inhibition,[14]; at 33.0 µM,27%
same,growth inhibition,[14]; [17],91% (active)
same,growth inhibition,[14]; at 50.0 µM,84.6% (active)
same,growth inhibition,[14]; at 100.0 µM,55%
same,growth inhibition,[1]; at 1.2 µM,-23%
same,growth inhibition,[1]; at 3.7 µM,-12%
same,growth inhibition,[1]; [16],-10%
same,growth inhibition,[1]; at 11.0 µM,21%
same,growth inhibition,[1]; at 33.0 µM,53%
same,growth inhibition,[1]; [17],20%
same,growth inhibition,[1]; at 50.0 µM,91.3% (active)
same,growth inhibition,[1]; at 100.0 µM,65%
same,growth inhibition,[2]; at 1.2 µM,-13%
same,growth inhibition,[2]; at 3.7 µM,-16%
same,growth inhibition,[2]; at 11.0 µM,1%
same,growth inhibition,[2]; at 33.0 µM,22%
same,growth inhibition,[2]; at 100.0 µM,50%
same,growth inhibition,[3]; [16],25%
same,growth inhibition,[3]; [17],83% (active)
same,growth inhibition,[3]; at 50.0 µM,91.4% (active)
same,growth inhibition,[5]; [16],13%
same,growth inhibition,[5]; [17],73% (active)
same,growth inhibition,[5]; at 50.0 µM,90.9% (active)
same,growth inhibition,[6]; at 1.2 µM,-4%
same,growth inhibition,[6]; at 3.7 µM,11%
same,growth inhibition,[6]; [16],-6%
same,growth inhibition,[6]; at 11.0 µM,23%
same,growth inhibition,[6]; at 33.0 µM,79% (active)
same,growth inhibition,[6]; [17],75% (active)
same,growth inhibition,[6]; at 50.0 µM,90.5% (active)
same,growth inhibition,[6]; at 100.0 µM,81% (active)
same,growth inhibition,[7]; at 1.2 µM,-31%
same,growth inhibition,[7]; at 3.7 µM,-25%
same,growth inhibition,[7]; at 11.0 µM,21%
same,growth inhibition,[7]; at 33.0 µM,44%
same,growth inhibition,[7]; at 100.0 µM,48%
same,growth inhibition,[8]; at 1.2 µM,-3%
same,growth inhibition,[8]; at 3.7 µM,28%
same,growth inhibition,[8]; at 11.0 µM,52%
same,growth inhibition,[8]; at 33.0 µM,70% (active)
same,growth inhibition,[8]; at 100.0 µM,60%
same,growth inhibition,[15]; at 1.2 µM,-6%
same,growth inhibition,[15]; at 3.7 µM,4%
same,growth inhibition,[15]; at 11.0 µM,41%
same,growth inhibition,[15]; at 33.0 µM,64%
same,growth inhibition,[15]; at 100.0 µM,72% (active)
same,growth inhibition,[9]; [16],8%
same,growth inhibition,[9]; [17],94% (active)
same,growth inhibition,[9]; at 50.0 µM,87.8% (active)
same,growth inhibition,[10]; at 1.2 µM,-31%
same,growth inhibition,[10]; at 3.7 µM,-36%
same,growth inhibition,[10]; at 11.0 µM,17%
same,growth inhibition,[10]; at 33.0 µM,64%
same,growth inhibition,[10]; at 100.0 µM,74% (active)
